In PubChem BioAssay AID588473 (Sanford-Burnham Center for Chemical Genomics, 2011):
The whole screen tested about 350,000 compounds, of which about 1,600 (0.46%) were called active. Shown is part of a subset that was picked to be rich in actives. Unmarked numbers belong to inactive results.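 How the source made its calls: active means activation of at least 50%, plus an integration ratio under a set limit after plate pattern correction; inactive means the rest.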

system: CRF-binding protein / CRF receptor 2 complex (human); experiment: agonists of CRF-BP/CRF-R2 complex, primary screen, cell-based, HEK293, calcium dye fluorescence, uHTS (AID 588473); conditions: calcium dye fluorescence (FLIPR), at 13.2 µM, stronger effect = higher value;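 further: plate controls were neutral control wells without compound for no effect and CRF at EC100 for full effect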

Compound | activation
Cn1c(O)c(C=NCCCC(=O)O)c(=O)n(C)c1=O | 3.61%
CCCCCn1c(=O)c(C(=O)NCc2ccccc2)c(O)c2ccccc21 | 4.58%
CCOP(=S)(OCC)C(O)CCCCCn1c(=O)c(F)cn(C2CCCO2)c1=O (stereo not given) | -3.57%
c1ccc(C(CN2CCCCC2)c2ccccc2)cc1 | -0.78% [percent of saturating CRF peptide response]
COC(=O)N(c1ccc(OC)cc1)P1(=S)OCCC(C)O1 (stereo not given) | -2.1%
COc1cccc(N2C(=O)NC(=O)/C(=C\c3cn(C)c4ccccc34)C2=O)c1 | 113% (active)
COC(=O)C1=C(c2ccc(C(C)=O)cc2)C[C@@H]2CC[C@H]1N2C(=O)NCCNC(C)=O | -2% [percent of saturating CRF peptide response]
CN1CCN(Cc2ccc(OC(F)(F)F)cc2)CC1 | -0.02%
CCCCC(=O)N/N=C/c1c(O)n(CCC2=CCCCC2)c(=O)[nH]c1=O | 0.08%
CCCCC(=O)N/N=C/c1c(O)n(CC)c(=S)n(CC)c1=O | 89% (active)
COc1ccc(N2C(=O)/C(=C/c3ccco3)C(=O)NC2=S)cc1 | 4.87%
O=C(c1cc(S(=O)(=O)N2CCOCC2)ccc1F)N1CCC2(CC1)OCCO2 | 2.62%
COc1ccc(C2NCc3ccc4c(c3-n3cccc32)OCO4)cc1OC (stereo not given) | -1.07%
Cc1nc2ccccn2c1P(=S)(N1CCCCC1)N1CCCCC1 | 63.2% (active)
COc1cccc(N2C(=O)NC(=O)/C(=C\c3ccc([N+](=O)[O-])s3)C2=O)c1 | 4.02%
